# Results taken from PubChem BioAssay AID434970 (Sanford-Burnham Center for Chemical Genomics, 2010).
# Screen size: about 11,000 compounds; about 310 (2.8%) were called active. Rule as the data show it: active = activity change below about -85%; inactive = the rest. Shown is part of a subset that was picked to be rich in actives.
# Test system: intestinal alkaline phosphatase [Mus musculus]
# Test: mouse intestinal phosphatase enzyme activation – biochemical, luminescence, single concentration, confirmation (AID 434970)
# Settings: purified mouse IAP, CDP-Star luminescence, 30 min, at 10 µM; activation factor: measured here: IAP activation factor, stronger effect = higher value; activity change, negative = activation: stronger effect = lower value
SMILES,activation factor,"activity change, negative = activation"
Cc1oc(-c2cccs2)nc1CSCC(=O)NC1CC1,0.893,10.8% (inactive)
CCOC(=O)c1sc(NC(=O)Nc2ccccc2Cl)cc1C,1.89,-89.1% (inactive)
COc1ccccc1C(=O)NCCN1CCN(C(=O)c2ccccc2OC)CC1,1.1,-10.1% (inactive)
CCOc1ccc(-n2cc(C(=O)Nc3ccc(Cl)cn3)c3cc(OC)c(OC)cc3c2=O)cc1,0.946,5.4% (inactive)
NC(=O)CSCc1cccc(Br)c1,1.01,-0.9% (inactive)
Cc1cccc(NC(=O)C2CC(=O)n3cnnc3S2)c1 (configuration not stated),0.843,15.8% (inactive)
CCN(CC)S(=O)(=O)c1cccc(NC(=O)c2cc3ccccc3o2)c1,0.883,11.7% (inactive)
CC1=NN(/C(=N\c2nnc(C)s2)Nc2ccc(C(C)(C)C)cc2)[C@H](c2ccc(C)cc2)S1,0.976,2.45% (inactive)
COC(=O)C[C@H](NC(=O)Cn1cnc2c(NCc3ccccc3)ncnc21)C(=O)OC,0.97,2.95% (inactive)
COc1cccc(NC(=O)CC2COc3ccccc3O2)c1 (configuration not stated),1.15,-15% (inactive)
N#CCc1ccc(NC(=O)Nc2cccc3ccccc23)cc1,1.89,-89.1% (inactive)
Cc1cccc(NC(=O)NCCCCc2ccccc2)c1,2.38,-138% (active)
CCOC(=O)c1ccc(N2CCN(c3ccc(F)cc3)CC2)c(NC(=O)Nc2cccc(OC)c2)c1,1.55,-55% (inactive)
c1coc(C2Nc3ccccc3C3OCCC23)c1 (configuration not stated),1.1,-10.4% (inactive)
C[C@H](CO)N1C[C@H](C)[C@@H](CN(C)C(=O)Nc2ccc(C(F)(F)F)cc2)Oc2ccc(NC(=O)Nc3ccccc3)cc2C1=O,1.71,-71.5% (inactive)
CCN1C(=O)[C@H]2[C@H]3CN=C(SC)N3[C@@](CC)(C(=O)OC)[C@H]2C1=O,0.957,4.3% (inactive)
O=C(NCC1CC1)C1CCCN(S(=O)(=O)c2ccc(-n3cnnn3)cc2)C1 (configuration not stated),1.01,-0.9% (inactive)
CCOP(=O)(OCC)C(NC(=O)Nc1ccc(Cl)cc1)c1ccccc1 (configuration not stated),1.56,-56.5% (inactive)
CCn1ncc(C2=NOC(C(=O)Nc3ccc(C)cc3)C2)c1C (configuration not stated),1.07,-7.35% (inactive)
C[C@H](CO)N1C[C@H](C)[C@H](CN(C)Cc2ccccc2)Oc2ccc(NC(=O)Nc3ccc(F)cc3)cc2C1=O,1.54,-53.5% (inactive)
COc1ccc(NC(=O)Nc2ccc3c(c2)C(=O)N([C@H](C)CO)C[C@H](C)[C@@H](CN(C)S(=O)(=O)c2ccccc2)O3)cc1,1.98,-97.7% (inactive)
CCO/C(C)=C1\N=C(c2ccc(Cl)cc2)OC1=O,1.06,-5.85% (inactive)
COC(=O)[C@H](Cc1ccc(O)cc1)NC(=O)Cn1cnc2c(NCc3ccccc3)ncnc21,1.08,-8.5% (inactive)

SMILES,activation factor,"activity change, negative = activation"
COc1ccc(OC)c(S(=O)(=O)n2nc(C)cc2C)c1,1.08,-7.9% (inactive)
Cc1ccc(/C(N)=N/OC(=O)Oc2ccccc2)cc1,0.99,1% (inactive)
CC(NC(=O)Nc1ccc(Cl)c(Cl)c1)C(c1ccccc1)N1CCOCC1 (configuration not stated),3.21,-221% (active)
Cc1ccc(NC(=O)C2CCN(S(=O)(=O)c3ccc4c(c3)NC(=O)C(C)S4)CC2)cc1Cl (configuration not stated),1.71,-71.1% (inactive)
CC[C@]12c3[nH]c4cc(CCC(=O)N(C)C)ccc4c3CCN1C(=O)[C@@H](CC(=O)NC/C=C(\C)CCC=C(C)C)C[C@@H]2C(=O)N1CCN(C(=O)C2CC2)CC1,1.09,-9.3% (inactive)
COc1ccc(Cc2nc3ccc(C(=O)NCc4ncc(C)[nH]4)cc3o2)cc1OC,0.927,7.3% (inactive)
CCCCNS(=O)(=O)CCNCCc1ccccc1,1.1,-10.1% (inactive)
COc1ccccc1C(=O)N1CCN=C1SC,0.943,5.75% (inactive)
CCOC(=O)c1cccc(NC(=O)Nc2cc(OC)ccc2OC)c1,1.69,-68.8% (inactive)
CCOCCCNC(=O)C(C)NS(=O)(=O)c1ccc(C)cc1 (configuration not stated),0.903,9.65% (inactive)
CCn1cc(CN2CCC(C(=O)Nc3cccc(-c4cccc(F)c4)c3)CC2)cn1,2.66,-166% (active)
O=C(Nc1ccccc1)NC1CC2CCC(C1)N2Cc1nnnn1Cc1ccc2c(c1)OCO2 (configuration not stated),2.23,-123% (active)
C#CCOCCOCCOCCNc1nc(N2CCN(C(=O)CCCCCCCCCCNC(=O)[C@H]([C@@H](C)CC)n3cc(CCCCN=C(N)N)nn3)CC2)nc(N2CCN(C(=O)CCCCCCCCCCNC(=O)[C@@H]([C@H](C)O)n3cc(C)nn3)CC2)n1,14.6,-1360% (active)
FC(F)Sc1ccc(NC(=S)NC2CCCCC2)cc1,1.25,-24.7% (inactive)
Cc1cccc(NC(=O)c2cn(-c3ccccc3)nc2-c2ccccc2)c1,1.64,-64% (inactive)
Cc1ccc(NC(=O)NCC2CCN(Cc3cccc(Cl)c3)CC2)cc1Cl,1.87,-87.3% (active)
CCCCN1CCS(=O)(=O)N(Cc2ccccc2Br)CC(C(=O)OC)C1 (configuration not stated),0.992,0.8% (inactive)
O=C1/C(=C/c2ccco2)CCc2ccccc21,1.04,-4% (inactive)
S=C(NCCCc1ccccc1)Nc1ccc(Br)cc1,1.72,-71.9% (inactive)
CCOC(=O)c1ccc(NC(=O)NCc2ccccc2OC)cc1,1.8,-79.8% (inactive)
Cc1ccc(NC(=O)NC2(C(=O)NCc3ccccc3)CCCCC2)cc1,2.31,-131% (active)
C#CCOCCOCCOCCNc1nc(N2CCN(C(=O)CCCCCCCCCCNC(=O)Cn3cc(C[C@@H](C)O)nn3)CC2)nc(N2CCN(C(=O)CCCCCCCCCCNC(=O)[C@H](CCCN=C(N)N)n3cc(C[C@@H](C)CC)nn3)CC2)n1,5.68,-468% (active)
CCn1c(CNc2ccc(OC)cc2)nnc1SCC(=O)Nc1ccc(F)cc1,1.08,-7.7% (inactive)
